An excerpt weighted towards active compounds, which were near 11% of everything screened.
hNpr1 antagonist: blocks ANP-stimulated signaling of human Npr1 receptor; HEK293 hNpr1 GloSensor cGMP, ANP-stimulated luminescence; Potency, µM (titrated, usually from 46.3 µM), for inactives: top-dose activity change, negative = inhibition, actives largely listed as inhibitors; 76,000 tested, 1.6% active; calls by dose curve; also: nearly all actives have a fitted effect of over 60% in size
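Compound pre-incubated 30 min at room temperature on GloSensor-loaded HEK293 cells stably carrying hNpr1 and the pGS-40F cGMP biosensor. Stimulation uses hNppA at 0.1 nM final; luminescence is taken at baseline and 20 min post-agonist.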
Luciferase inh: Photinus pyralis luciferase inhibition | P08659 | Potency, µM (highest dose often 115 µM), actives largely listed as inhibitors | 76,000 tested, 2.5% active | purified P. pyralis luciferase, luminescence, biochemical; also: nearly all actives have a fitted effect of over 65% in size
Target sequence (P08659 whole entry, looked up): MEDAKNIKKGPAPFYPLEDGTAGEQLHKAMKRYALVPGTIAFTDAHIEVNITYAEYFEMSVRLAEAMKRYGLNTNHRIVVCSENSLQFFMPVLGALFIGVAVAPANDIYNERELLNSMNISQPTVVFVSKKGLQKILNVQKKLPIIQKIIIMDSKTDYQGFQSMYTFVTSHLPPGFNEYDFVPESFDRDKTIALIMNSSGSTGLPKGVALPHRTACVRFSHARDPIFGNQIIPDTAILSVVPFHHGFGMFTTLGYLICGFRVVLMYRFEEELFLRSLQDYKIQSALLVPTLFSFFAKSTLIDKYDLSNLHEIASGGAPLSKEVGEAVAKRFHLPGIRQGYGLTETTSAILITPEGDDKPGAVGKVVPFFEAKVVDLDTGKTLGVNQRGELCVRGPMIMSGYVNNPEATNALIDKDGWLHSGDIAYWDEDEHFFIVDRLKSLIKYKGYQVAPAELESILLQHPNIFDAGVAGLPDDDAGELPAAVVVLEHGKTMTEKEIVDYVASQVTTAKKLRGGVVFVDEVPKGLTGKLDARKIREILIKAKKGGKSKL
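Biochemical qHTS: compound (6-point titration) added to 10uM D-luciferin plus 10uM ATP in Tris acetate pH 7.5 buffer with Mg, Tween-20 and BSA, then purified enzyme at 10nM; light output imaged.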
HEK293 tox: kills HEK 293 cells. HEK 293 viability, ATP luminescence (CellTiter-Glo), 48-72 h. Potency, µM (doses to about 115 µM), for the others: at the top dose activity change, negative = cytotoxicity, hits mostly inhibitors. 94,000 tested, 6.6% active. AID 1345083; also: nearly all actives have a fitted effect of over 60% in size
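Luminescence from cellular ATP, measured with CellTiter-Glo, indicates HEK 293 viability. Cells plated at 250 cells/well are treated with compound for 48 or 72 hr at 37 degree Celsius before reagent addition.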
NIH3T3 tox: NIH 3T3 cell cytotoxicity; Potency, µM (top dose mostly 96.7 µM), inactives show at the top dose activity change, negative = cytotoxicity, most hits filed as inhibitors; AID 1345082; 94,000 tested, 4.3% active; NIH 3T3 viability, CellTiter-Glo ATP luminescence, 48-72 h; also: nearly all actives have a fitted effect of over 55% in size
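ATP-dependent luminescence (CellTiter-Glo) served as the viability signal for NIH 3T3 cells treated with compound for 48 or 72 hr at 37 °C.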
* = called active by the depositor; i = inactive; ? = inconclusive; · = not tested or not shown; ! = not confirmed by another sample; [ ] = another dose, or the depositor's remark. Unless noted, calls follow the shape of the dose curve; as a rule, active = well fitted curve in the direction sought with a large enough effect; inconclusive = small, poorly fitted or top-dose-only effect, or another doubt; inactive = no such curve, though single readings can be large; an effect the other way counts as inactive or inconclusive. % is scaled to controls: 0 for no effect and ±100 for the full control effect; potency is read from the fitted curve at half-maximal effect.

SMILES	hNpr1 antagonist	Luciferase inh	HEK293 tox	NIH3T3 tox
O=C(NC1CCCCC1)c1cnc2c(c1)N([S+](=O)([O-])c1cccnc1)CCC2	4%[70.6 µM]	i	-10%[172 µM]	89µM*
CCOCCCNC(=O)N1CCC2(CC1)CC(N1CCOCC1)CCO2 (stereo not given)	-12%	i	8%	-3%
COCc1nc(-c2ccc(OC3CN(C(=O)c4cc(C)n(C)n4)C3)cc2)no1	-23%	i	?	-24%
O=C(Nc1ccc(Cl)cc1)NC1CCN(Cc2cccc(-c3cccs3)c2)CC1	·	·	20µM*	13µM*
O=C1COc2ccc(OCc3cccnc3)nc2CN1Cc1ccccc1F	?	i	89µM*	?
COc1cccc(C(=O)NC2CCCN(Cc3ccc(-c4cccc(OC)c4)cc3)C2)c1 (stereo not given)	·	·	32µM*	25µM*
O[C@@H]1CCC2CC1[C@@H](O)CN2Cc1ccc(-c2ccccc2)cc1 (stereo not given in full)	·	·	79µM*	?
O=[N+]([O-])c1cccc(-c2noc([C@@H]3Cc4nc[nH]c4CN3CC3CCCCC3)n2)c1	-14%[70.6 µM]	i	56µM*	71µM*
CC1CCc2nn3ccn(CC(=O)Nc4cccc(Cl)c4)c(=O)c3c2C1 (stereo not given)	-23%	?	?	?
Cc1ccccc1CN1Cc2nc(-c3cnn(Cc4ccccc4)c3)ccc2OCC1=O	?	i	35µM*	22µM*
COc1cccc(CN2CC(Oc3ccccc3C(=O)NC3CC3)C2)c1	1%	i	?	-25%
N#Cc1cccc(NC(=S)N[C@H]2CO[C@H]3[C@@H]2OC[C@@H]3n2nnnc2Oc2cccc(N3CCOCC3)c2)c1	0%	i	45µM*	-28%
CCN1c2cc(C(=O)Nc3ccc(N4CCOCC4)cc3)ccc2C(=O)N2CCCCC21 (stereo not given)	0%	i	?	20µM*
COc1ccc(NC(=O)N2C[C@@H](F)C[C@H]2C(=O)N2CCc3ccccc3C2)cc1	·	·	2%	-10%
COC(=O)[C@@H]1Cc2ncn(Cc3ccc(Cl)cc3)c2CN1Cc1cccs1	?	i	?	89µM*
O=C(NCCc1ccccc1F)c1ccc2oc(-c3ccccn3)nc2c1	·	·	-1%	-11%
Cc1oc2ccn(Cc3ccc(F)cc3)c(=O)c2c1C(=O)O	2%	i	6%	2%
Cc1ccc(C2Cn3nnc(C(=O)N4CCC(C(=O)NC5CCC(C)CC5)CC4)c3CO2)cc1 (stereo not given)	-4%	28µM*	-15%	-22%
COc1cccc(-c2cc(C3CCN(C(=O)Nc4ccc5c(c4)OCCO5)CC3)[nH]n2)c1	?	25µM*	?	40µM*
CC(C)C[C@@H]1N[C@H](C(=O)N2CCOCC2)Cc2cn(CC3CC3)c3cccc1c23	-14%[70.6 µM]	i	89µM*	?
CN(Cc1cnn(C)c1)c1ccc(-c2nc(COc3ccccc3)no2)cn1	-3%	i	-23%	-22%
Cc1cccc(CN2C[C@@H](F)[C@@H](OCc3nc4ccccc4n3C)C2)n1	6%[70.6 µM]	i	-2%[172 µM]	-4%[138 µM]
CS(=O)(=O)N1CCC2(CC1)CN(c1cccc(F)c1)C2c1ccccc1 (stereo not given)	·	·	13µM*	?
O=C(c1ccc(Cl)nc1)N1CCC2(CC1)CCN(Cc1cccs1)c1ccccc1O2	?	i	25µM*	?
CCN1CCN(C(=O)c2ccc(-c3nnc4ccc(NC(=O)C5CCC5)cn34)cc2)CC1	3%	?	?	-5%
SMILES	hNpr1 antagonist	Luciferase inh	HEK293 tox	NIH3T3 tox
Cc1cc(C(=O)N2CCCC(CCc3c(F)cccc3F)C2)nc(C)n1 (stereo not given)	4%	i	?	?
O=C(O)C1CN(CC2CC2)CCN(C(=O)c2cc(=O)[nH]o2)C1 (stereo not given)	-7%	i	-30%	-7%
CCc1ncc2c(N3CC4CCC(C3)N4CC(F)(F)F)nc3ccccc3n12	·	·	40µM*	?
COc1ccc(-c2cn3cc(C(=O)N4CCOCC4)nc3s2)cc1	·	·	63µM*	?
Cc1ccc([S+](=O)([O-])N2CCC(C(=O)N3CCC(c4nc5ccncc5[nH]4)C3)CC2)cc1 (stereo not given)	·	·	i	-9%
C1CC(COCCc2noc(C3CNC3)n2)CCO1	-26%	i	7.9µM*	13µM*
CN(C)CCN1CCC(N2CCN(C(=O)c3ccnn3C)CC2)C1=O (stereo not given)	-1%	i	-19%	-15%
Cc1nn2c(c1-c1ccccc1OCc1ccccc1)N(C(=O)C1CCOCC1)CCC2	-20%[70.6 µM]	i	?	?
Cc1onc(-c2cnn(C)c2NCc2ccc(C#N)cc2)c1C(=O)NCC1CCOCC1	2%[70.6 µM]	i	0%[172 µM]	?
O=C(NCCc1ccccc1)C1CCCN(Cc2cccc(-c3ccc(F)cc3F)c2)C1 (stereo not given)	·	·	40µM*	?
COc1cccc(-c2ccc(CN3CCCC(NC(C)=O)C3)cc2)c1 (stereo not given)	·	·	?	-41%
CCC1Oc2ccc(NC(=O)C3CCCC3)cc2CN(Cc2ccc(F)cc2)C1=O (stereo not given)	-22%	i	?	?
N#Cc1ccc(C(=O)Nc2ccc([C@@H](O)[C@H]3COCC(=O)N3Cc3ccc(F)cc3)cc2)cc1	0%	i	?	-29%
Cc1cc(C(=O)N2CCC3(CC2)NCCc2c3[nH]c3ccccc23)n(C)n1	1%	i	3%	0%
CCNC(=O)N[C@H]1CO[C@H]2[C@@H]1OC[C@@H]2Nc1nccc(-c2ccc(-c3ccccc3)cc2)n1	11µM*	?	10µM*	-29%
COCCNC(=O)[C@H]1C[C@H](Oc2ccccc2)CN1C(=O)c1ccc(F)cc1	10%	i	4%	0%
COc1cccc(CNC(=O)Cn2c(-c3cccc(Cl)c3)nc(C)c(CCO)c2=O)c1	4%	i	22µM*	?
O=C(c1cc(-c2cc(Cl)cc(Cl)c2)c2cccn2n1)N1CCOCC1	·	·	?	35µM*
Cn1c2c(c3ccccc31)CN(C(=O)NC1CCCCC1)CC2	-7%	i	45µM*	32µM*
O=C(Cc1cccs1)Nc1ccc2c(N3CCCCC3)ncnc2c1	?	i	?	?
Cc1cc(C)cc(-c2ccc(CN3CCCC3C(=O)NC(C)C)cc2)c1 (stereo not given)	·	·	50µM*	?
CN1C(=O)C(CC(N)=O)=C2CCCCC21 (stereo not given)	-8%	i	-11%	-16%
Cn1ncc2c(C(=O)NCc3ccc(F)cc3)cc(C(C)(C)C)nc21	·	·	100µM*!	?
CCc1csc(CNc2cc(C3CC(O)C3)nc(N)n2)n1 (stereo not given)	-23%	i	?	?
CN(CCCN1CCCCCC1)c1nc(-c2ccncc2)nc2c1cnn2C	10%	i	?	32µM*

Compound activity as filed in PubChem.
